# In PubChem BioAssay (NCATS):
# Values joined by “and” are separate entries in the source; they are usually repeats but may differ in a detail not shown here. Equal entries are not always repeated. Inconclusive results are not listed. A number with no mark means an inactive call. Active and inactive are the calls of the source. Calls come from the whole dose curve; as a rule, active = well fitted cell-killing curve with a large enough effect; inconclusive = small, poorly fitted or top-dose-only effect, or effect the other way; inactive = no such curve, though single readings can be large or run the other way.
# Test: Viability qHTS for spleen associated tyrosine kinase inhibitor (SYKi) drug resistant MV4-11 cells (AID 1963824); note: nearly all actives have a fitted effect of over 35% in size
# Summary of the method: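 SYK-inhibitor-resistant MV4-11 AML cells were seeded at 500 per well onto compound and cultured 72 hours (37 °C, 5% CO2). CellTiter-Glo was then added, and after 10 min at room temperature, luminescence gave viability.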
# Potency is the fitted concentration of half-maximal effect.
SMILES,Potency,"viability, % of control"
CC1OC2OC(=O)C3(C)CC4C5(CO5)C5=CC(=O)OC(C)(C)C5=CC(=O)C4(C)C(C1=O)C23 (stereo unspecified),5.02 µM (active),
O=c1[nH]c2cccc(N3CCN(Cc4ccc(-c5ccccc5)cc4)CC3)c2o1,20.6 µM (active),
CC(=O)N[C@H]1[C@H](O[C@H]2CC[C@@]3(C)C(CC[C@]4(C)C3CC=C3[C@@H]5CC(C)(C)CC[C@]5(C(=O)OC5OCC(O)C(O)C5O)CC[C@]34C)C2(C)C)O[C@H](COC2OC(C)C(O)C(OC3OC(C)C(O)C(O)C3O)C2O)[C@@H](O)[C@@H]1O (stereo partly specified),,87% [at 9.25 µM]
C=C1C2=CC(O)C(C)C1(C)CC/C(C)=C/CCC1(C)OC1C2=O (stereo unspecified),10.1 µM (active),
COc1cc2nc(N3CCC(N4CCCCC4)CC3)nc(NC3CCCCCC3)c2cc1OC,1.03 µM (active),
Clc1ccc(Cn2c(Cc3ccccc3)nc3ccccc32)cc1,16.4 µM (active),
CNC(=O)c1ccccc1Sc1ccc2c(/C=C/c3ccccn3)n[nH]c2c1,8.41 µM (active) and 1.3 µM (active) and 3.32 µM (active),
O=C(Nc1cc(C(F)(F)F)ccc1N1CCCCC1)c1ccncc1,14.6 µM (active),
CC1CC2OCC3(O)CCC(O)C(C14CC(c1ccoc1)OC4=O)C23CO (stereo unspecified),inactive,
COC(=O)C1=CO[C@@H](O[C@@H]2O[C@H](CO)[C@@H](O)[C@H](O)[C@H]2O)[C@@H]2[C@@](C)(O)[C@@H](OC(=O)/C=C/c3ccc(O)cc3)C[C@]12O,inactive,
Cc1nc2ccccc2n1Cc1ccc(Cl)cc1,0.422 µM (active),
